# Measured values taken from the supplement of paper PMC12067926.
# Key:
# Experiment in all cases: relative growth (AUC of 72 h growth curve relative to DMSO control, dAUC) (ratio); higher = more growth (less inhibition), active = hit call of the paper
# Conditions in all cases: 20 µM;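 active = growth AUC significantly below the DMSO wells by Dunnett test; inactive = the rest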
# [1] = test system: Aeromonas 1 (Aeromonas sp. AE235)
# In short: (§1)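 Bacterial isolates from Icelandic stream sediments and Silwood Park soil, plus whole sediment communities, were grown to carrying capacity in Luria–Bertani medium, then diluted 1:100 into 96-well plates with each chemical at 20 µM (1% DMSO). A600 was read hourly for 72 h on a plate reader, with brief shaking before each read. Relative growth (dAUC) is the spline-integrated area under the growth curve, averaged over three biological replicates and divided by the mean of the DMSO controls.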
# [2] = test system: Aeromonas 2 (Aeromonas sobria)
# In short: as §1
# [3] = test system: Aeromonas 3 (Aeromonas popoffii)
# In short: as §1
# [4] = test system: Argrobacterium 1 (Agrobacterium sp.)
# In short: as §1
# [5] = test system: Arthrobacter 1 (Arthrobacter humicola)
# In short: as §1
# [6] = test system: Arthrobacter 2 (Arthrobacter humicola)
# In short: as §1
# [7] = test system: Arthrobacter 3 (Arthrobacter sp.)
# In short: as §1
# [8] = test system: Community 10
# In short: as §1
# [9] = test system: Community 4
# In short: as §1
# [10] = test system: Community 6
# In short: as §1
Compound,relative growth [1],relative growth [2],relative growth [3],relative growth [4],relative growth [5],relative growth [6],relative growth [7],relative growth [8],relative growth [9],relative growth [10]
O=C(NC(=O)c1c(F)cccc1F)Nc1ccc(OC(F)(F)C(F)OC(F)(F)F)c(Cl)c1 (stereo not given),0.958 (inactive),0.975 (inactive),0.988 (inactive),0.995 (inactive),0.843 (inactive),0.911 (inactive),0.942 (inactive),0.965 (inactive),0.934 (inactive),0.934 (inactive)
CC1(C(=O)Nc2ccc(O)c(Cl)c2Cl)CCCCC1,0.972 (inactive),0.983 (inactive),0.993 (inactive),0.983 (inactive),0.846 (inactive),1.02 (inactive),0.984 (inactive),0.827 (inactive),0.977 (inactive),0.984 (inactive)
COP(=O)(OC)OC=C(Cl)Cl,0.937 (inactive),0.977 (inactive),0.972 (inactive),0.977 (inactive),0.856 (inactive),0.86 (inactive),0.916 (inactive),1.04 (inactive),0.961 (inactive),0.961 (inactive)
COc1ncc(F)c2nc(S(=O)(=O)Nc3c(F)cccc3F)nn12,1.06 (inactive),1.02 (inactive),1.07 (inactive),0.953 (inactive),1.03 (inactive),1.11 (inactive),1.03 (inactive),1.04 (inactive),1.05 (inactive),1.05 (inactive)
CO/N=C(/C(=O)OC)c1ccccc1CO/N=C(\C)c1cccc(C(F)(F)F)c1,0.966 (inactive),0.929 (inactive),0.961 (inactive),1.07 (inactive),0.928 (inactive),0.876 (inactive),0.97 (inactive),0.708 (inactive),0.822 (inactive),0.809 (inactive)
Cc1cc(C(F)(C(F)(F)F)C(F)(F)F)ccc1NC(=O)c1cccc(I)c1C(=O)NC(C)(C)CS(C)(=O)=O,0.939 (inactive),0.974 (inactive),1.41,0.695 (active),0.792 (inactive),1.02 (inactive),0.822 (inactive),1.21 (inactive),0.805 (inactive),0.894 (inactive)
O=C(O)c1nc(Cl)ccc1Cl,0.95 (inactive),0.943 (inactive),0.997 (inactive),0.946 (inactive),1.03 (inactive),0.895 (inactive),0.963 (inactive),0.892 (inactive),0.903 (inactive),0.972 (inactive)
Cc1ccc(/N=C/N(C)/C=N/c2ccc(C)cc2C)c(C)c1,0.991 (inactive),0.995 (inactive),1 (inactive),0.984 (inactive),0.964 (inactive),0.821 (inactive),1.04 (inactive),0.922 (inactive),0.905 (inactive),0.969 (inactive)
COP(=O)(NC(C)=O)SC (stereo not given),1.02 (inactive),0.995 (inactive),0.998 (inactive),1.03 (inactive),0.984 (inactive),0.906 (inactive),1.05 (inactive),0.781 (inactive),1.01 (inactive),0.892 (inactive)
CSc1nnc(C(C)(C)C)c(=O)n1N,0.969 (inactive),1.01 (inactive),1.04 (inactive),0.991 (inactive),0.948 (inactive),1.06 (inactive),0.961 (inactive),1.03 (inactive),1.08 (inactive),1.02 (inactive)
O=C1C2(Cl)C3(Cl)C4(Cl)C(Cl)(Cl)C5(Cl)C3(Cl)C1(Cl)C5(Cl)C24Cl (stereo not given),0.934 (inactive),0.817 (active),0.99 (inactive),1.03 (inactive),0.00606 (active),0.00565 (active),0.0264 (active),0.82 (inactive),0.858 (inactive),0.811 (inactive)
C#CCN1C(=O)COc2cc(F)c(N3C(=O)C4=C(CCCC4)C3=O)cc21,0.987 (inactive),0.969 (inactive),0.982 (inactive),0.996 (inactive),1.03 (inactive),0.974 (inactive),0.979 (inactive),0.871 (inactive),0.951 (inactive),0.959 (inactive)
N#Cc1c[nH]cc1-c1cccc2c1OC(F)(F)O2,0.982 (inactive),0.92 (inactive),0.986 (inactive),0.99 (inactive),0.868 (inactive),0.824 (inactive),0.882 (inactive),0.855 (inactive),0.977 (inactive),0.93 (inactive)
Nc1c(Cl)c(F)nc(OCC(=O)O)c1Cl,0.974 (inactive),1 (inactive),0.991 (inactive),1.03 (inactive),1.1 (inactive),1.02 (inactive),0.991 (inactive),0.976 (inactive),1.07 (inactive),1.01 (inactive)
O=C1C2CC=CCC2C(=O)N1SC(Cl)(Cl)Cl (stereo not given),0.905 (inactive),1.01 (inactive),0.983 (inactive),0.74 (active),0.95 (inactive),0.769 (inactive),0.919 (inactive),0.58 (inactive),0.671 (inactive),0.614 (active)
CC[C@H](C)[C@H]1O[C@]2(C=C[C@@H]1C)C[C@@H]1C[C@@H](C/C=C(\C)[C@@H](O[C@H]3C[C@H](OC)[C@@H](O[C@H]4C[C@H](OC)[C@@H](O)[C@H](C)O4)[C@H](C)O3)[C@@H](C)/C=C/C=C3\CO[C@@H]4[C@H](O)C(C)=C[C@@H](C(=O)O1)[C@]34O)O2.CO[C@H]1C[C@H](O[C@H]2[C@H](C)O[C@@H](O[C@@H]3/C(C)=C/C[C@@H]4C[C@@H](C[C@]5(C=C[C@H](C)[C@@H](C(C)C)O5)O4)OC(=O)[C@@H]4C=C(C)[C@@H](O)[C@H]5OC/C(=C\C=C\[C@@H]3C)[C@]54O)C[C@@H]2OC)O[C@@H](C)[C@@H]1O,0.949 (inactive),0.927 (inactive),1.06 (inactive),1.11 (inactive),0.181 (active),0.00817 (active),0.16 (active),0.898 (inactive),0.808 (inactive),0.662 (active)
CC(C)NC(=O)N1CC(=O)N(c2cc(Cl)cc(Cl)c2)C1=O,0.998 (inactive),0.934 (inactive),1.01 (inactive),0.984 (inactive),1.06 (inactive),0.957 (inactive),0.841 (inactive),1.01 (inactive),0.925 (inactive),0.969 (inactive)
COCC(C)N(C(=O)CCl)c1c(C)csc1C (stereo not given),0.991 (inactive),0.984 (inactive),0.964 (inactive),1.02 (inactive),0.907 (inactive),0.814 (inactive),1.05 (inactive),0.97 (inactive),0.913 (inactive),0.975 (inactive)
CCOCn1c(-c2ccc(Cl)cc2)c(C#N)c(Br)c1C(F)(F)F,0.988 (inactive),0.989 (inactive),1.01 (inactive),0.978 (inactive),1.14 (inactive),0.829 (inactive),0.987 (inactive),0.934 (inactive),1.07 (inactive),0.99 (inactive)
CCOP(=S)(OCC)Oc1nc(Cl)c(Cl)cc1Cl,1.05 (inactive),1 (inactive),1.06 (inactive),0.979 (inactive),1.04 (inactive),0.994 (inactive),1.08 (inactive),0.928 (inactive),0.974 (inactive),0.953 (inactive)
CNC(=O)Oc1cccc(/N=C/N(C)C)c1,1 (inactive),0.973 (inactive),0.975 (inactive),0.977 (inactive),0.93 (inactive),0.951 (inactive),1.1 (inactive),0.8 (inactive),0.984 (inactive),0.995 (inactive)
N#Cc1sc2c(=O)c3ccccc3c(=O)c=2sc1C#N,0.852 (inactive),0.905 (inactive),1.07 (inactive),1.09 (inactive),0.649 (active),0.193 (active),0.557 (active),1.16 (inactive),1.12 (inactive),1.12 (inactive)
CC(C)(C)C(O)(CCc1ccc(Cl)cc1)Cn1cncn1 (stereo not given),0.916 (inactive),0.917 (inactive),1.01 (inactive),0.949 (inactive),0.544 (active),0.232 (active),0.39 (active),0.835 (inactive),0.913 (inactive),0.878 (inactive)
CN/C(=N\[N+](=O)[O-])NCc1cnc(Cl)s1,1 (inactive),0.976 (inactive),0.985 (inactive),0.98 (inactive),0.983 (inactive),0.841 (inactive),0.873 (inactive),0.931 (inactive),0.981 (inactive),0.914 (inactive)
CNC(=O)/C=C(\C)OP(=O)(OC)OC,0.951 (inactive),0.972 (inactive),0.995 (inactive),0.984 (inactive),0.943 (inactive),0.906 (inactive),0.94 (inactive),0.927 (inactive),0.942 (inactive),0.973 (inactive)
COc1cc(OC)nc(NC(=O)NS(=O)(=O)c2ncccc2C(=O)N(C)C)n1,1.06 (inactive),1.01 (inactive),1.03 (inactive),0.995 (inactive),0.976 (inactive),1.11 (inactive),1.05 (inactive),1.11 (inactive),1.08 (inactive),1.06 (inactive)
C#CCOc1ccc(CCNC(=O)C(OCC#C)c2ccc(Cl)cc2)cc1OC (stereo not given),0.978 (inactive),0.985 (inactive),1 (inactive),1.05 (inactive),1.04 (inactive),0.935 (inactive),0.953 (inactive),0.982 (inactive),0.951 (inactive),1.02 (inactive)
